# ADAM17 inh = ADAM17 inhibitors, primary screen, biochemical, QFRET; Disintegrin and metalloproteinase domain-containing protein 17 (Homo sapiens), P78536; recombinant ADAM17, EDANS/DABCYL FRET peptide cleavage; inhibition, % at 6.95 µM; 370,000 tested, 0.83% active; AID 720648, 2013;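 active means inhibition above the mean of compounds lying between control limits plus 3 SD, set per campaign, cut at about 8.5% in these data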;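 further: 0% = DMSO-only wells as the low control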
# Target sequence (P78536 215-824 limits assumed): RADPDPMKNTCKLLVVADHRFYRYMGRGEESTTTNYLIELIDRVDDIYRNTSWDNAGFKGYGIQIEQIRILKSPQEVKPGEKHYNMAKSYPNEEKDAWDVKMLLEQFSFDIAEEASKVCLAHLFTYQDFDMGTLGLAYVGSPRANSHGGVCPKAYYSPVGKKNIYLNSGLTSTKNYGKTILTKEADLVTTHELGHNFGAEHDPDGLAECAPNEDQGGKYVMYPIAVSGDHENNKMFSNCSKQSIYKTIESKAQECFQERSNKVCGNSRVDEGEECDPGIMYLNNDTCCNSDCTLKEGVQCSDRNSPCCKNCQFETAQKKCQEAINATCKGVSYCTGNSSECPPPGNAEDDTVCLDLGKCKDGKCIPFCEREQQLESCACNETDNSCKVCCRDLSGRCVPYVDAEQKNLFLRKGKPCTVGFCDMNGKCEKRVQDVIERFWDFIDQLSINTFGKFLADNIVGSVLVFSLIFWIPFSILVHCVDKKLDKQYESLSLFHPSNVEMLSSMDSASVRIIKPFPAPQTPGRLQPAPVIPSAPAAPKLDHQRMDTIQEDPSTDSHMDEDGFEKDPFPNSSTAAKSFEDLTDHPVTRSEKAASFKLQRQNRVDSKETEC
# DSG3 Ab inh = inhibitors of pemphigus antibody binding to DSG3, primary screen, biochemical, bead-based, flow cytometry, scFv-GFP | DSG3-coupled beads, scFv-anti-DSG3-GFP binding; hits give low values | binding (percent of control), % at 10 µM | 310,000 tested, 0.48% active;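 active means binding more than 3 SD below its plate's average and above zero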;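 further: hits lower antibody fragment binding to DSG3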
# rCAG binder = binders of r(CAG) RNA repeats, primary screen, biochemical, fluorescence; r(CAG) RNA repeat, TO-PRO-1 dye displacement fluorescence; AID 651821, 2012; 370,000 tested, 1.3% active; inhibition, % at 3 µM;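 active means inhibition above the plate cutoff, the mean of all test compounds on that plate plus 3 SD, cut at about 35% in these data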;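 further: 0% = DMSO alone and 100% = 100 µM mitoxantrone as full dye displacement; higher means more dye released from RNA so lower well fluorescence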
# MPTP block = mitochondrial permeability transition pore inhibitors, primary screen, biochemical, isolated mouse mitochondria, absorbance | Ca2+ swelling absorbance, 30 min | inhibition, % at 10 µM | 360,000 tested, 1.4% active | AID 602449, 2012;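 active means inhibition of 50% or more, scaled per plate between neutral and stimulator controls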;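 further: 0% = DMSO wells given calcium and 100% = 1 mM EGTA wells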
# ADAM10 inh = human ADAM10 inhibitors, primary screen, biochemical, QFRET, HTS. Disintegrin and metalloproteinase domain-containing protein 10 (Homo sapiens), O14672. recombinant ADAM10, EDANS/DABCYL FRET peptide cleavage, 3 h. inhibition, % at 7 µM. 370,000 tested, 0.62% active. AID 720582, 2013;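 active means inhibition above a per-campaign cutoff equal to the mean of compounds falling between control-based bounds plus 3 SD, cut at about 20% in these data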;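 further: 0% = DMSO wells while the 100% control is not disclosed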
# proKLK7 act = proKLK7 zymogen activators, primary screen, biochemical, fluorescence intensity | Kallikrein-7 (Homo sapiens), P49862 | purified proKLK7, EDANS-DABCYL substrate fluorescence; 100% is mature enzyme control, 0% vehicle | activation, % at 7 µM | 370,000 tested, 0.9% active | AID 652039, 2013;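 active means activation above the mean of all tested compounds plus 3 SD, computed per campaign excluding outliers beyond control limits, cut at about 13% in these data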
# rCAG bind conf = small molecules binding CAG repeat RNA – biochemical, fluorescence, confirmation; AID 652065, 2013; shares compounds with rCAG binder; r(CAG) RNA repeat, TO-PRO-1 dye displacement fluorescence; 4,300 tested, 70% active; inhibition, % at 3 µM;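 active means inhibition above a per-plate cutoff, the mean inhibition of sample wells plus 3 SD, cut at about 35% in these data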;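 further: loss of TO-PRO-1 fluorescence as compound displaces dye from 1x1 AA loop RNA; 0% = DMSO only wells and 100% = 100 µM mitoxantrone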
# DNA CAG counter = displacement of TO-PRO-1 from CAG DNA duplex, counter-screen for rCAG RNA repeat binder project, biochemical, fluorescence, TO-PRO-1 dye, d(CAG) DNA oligo; shares compounds with rCAG binder; d(CAG) DNA oligo TO-PRO-1 dye displacement; inhibition, % at 3 µM; 4,300 tested, 94% active;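 active means inhibition above its plate's cutoff, the mean test-well inhibition plus 3 SD, cut at about 4.8% in these data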;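 further: 0% = DNA dye mix with DMSO and 100% = 100 µM mitoxantrone; hits displace the dye from DNA and so lower well fluorescence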
# An asterisk follows results filed as active; ? = inconclusive; . = no result shown. This is a sample that favours compounds with a hit; in the whole collection about 4.7% have one here.
SMILES,ADAM17 inh,DSG3 Ab inh,rCAG binder,MPTP block,ADAM10 inh,proKLK7 act,rCAG bind conf,DNA CAG counter
Cc1ccc(OCC(=O)NNC(=O)c2ccc3c(=O)n4c(nc3c2)CCC4)cc1,-10,102,8,0,-37,2,.,.
O=C(CSCc1ccccc1Br)NNC(=S)NCc1ccco1,8,103,5,-1,19,0,.,.
Cc1oc(-c2ccc(Cl)cc2)nc1CS(=O)CC(=O)NCCCN1CCCC(C)C1 (centres undefined),1,94,-4,-1,-2,0,.,.
Cc1cccc(OCCCC(=O)Nc2ccc(S(=O)(=O)Nc3nccs3)cc2)c1C,2,101,59*,-1,7,0,49*,17*
CSc1nnc(C)c(=O)n1COC(=O)c1ccccc1,-2,98,-4,-1,-2,0,.,.
Cc1cccc(OCCCC(=O)Nc2ccc(S(=O)(=O)Nc3onc(C)c3C)cc2)c1C,-1,.,59*,-2,5,1,32,8.5*
COc1cc(/C=C2\C(=N)N3N=C(S(C)(=O)=O)SC3=NC2=O)cc(OC)c1OCCOc1ccc(C)cc1,0,101,57*,5,-1,-1,88*,58*
C=CCN1[C@H](C#N)[C@@H](c2ccc(Br)cc2)[C@H]1CO,0,.,0,.,-1,1,.,.
CSCC[C@H](NC(=O)Cc1c(C)c2cc3c(C)c(C)oc3cc2oc1=O)C(=O)N[C@@H](C(=O)O)c1ccccc1,-74,.,40*,0,-281,6,47*,14*
CCOC(=O)c1c(NC(=O)/C=C/C(=O)O)sc(C)c1-c1ccc(C)c(C)c1,1,87,53*,-1,6,0,53*,17*
NC(COCc1ccccc1)c1csc(NC(=O)Nc2cccc(C(F)(F)F)c2)n1 (centres undefined),4,.,43*,5,10,0,30,5.1*
CCOC(=O)c1sc(NS(=O)(=O)c2ccc(F)cc2)nc1C,-5,103,15,3,-9,0,.,.
O=C(O)COc1ccc(/C=C/C(=O)c2ccc(C3CCCCC3)cc2)cc1,-19,92,48*,2,-38,-6,68*,29*
Cc1cccc([N+](=O)[O-])c1NC(=O)COC(=O)c1nc2nccc(C)n2n1,-3,.,4,-4,-8,0,.,.
CCOc1ccc(S(=O)(=O)Nc2cccc(C(=O)NCC(c3ccco3)N3CCCC3)c2)cc1 (centres undefined),-4,77,9,-1,2,0,.,.
O=C(COc1ccccc1/C=C\c1[nH]c(=O)[nH]c(=O)c1[N+](=O)[O-])Nc1ccccc1,1,109,68*,0,4,0,43*,14*
CCCCc1c(-c2ccccc2OC)ncn1Cc1ccc(F)cc1F,-3,.,-1,.,-4,0,.,.
CCOC(=O)C1=C(CC)Nc2ccccc2N/C1=N\S(=O)(=O)c1ccc2ccccc2c1,1,102,36*,7,10,1,41*,12*
Cc1ccc(NS(=O)(=O)c2ccc(Cl)nc2)c(C)c1,-1,?,-2,0,8,0,.,.
CN(Cc1ccccc1)C(=O)OCc1cn(Cc2ccc(F)cc2)nn1,1,.,-1,.,3,0,.,.
O=C(Nc1ccccc1C(=O)O)c1cccc(C(=O)Nc2ccccc2C(=O)O)c1,-2,104,50*,0,0,0,42*,9.1*
Cc1ccc(NC(=O)c2ccc(C)cc2)cc1,-3,100,3,2,-9,-1,.,.
CCCCNC(=O)COC(=O)c1c2c(nc3ccccc13)/C(=C/c1cccs1)CC2,-10,96,19,-9,-26,-1,.,.
N#Cc1c(SCC(=O)Nc2ccc(C(F)(F)F)cc2)sc2c(O)cc(=O)[nH]c12,-3,99,53*,-2,-3,-1,30,11*
N#Cc1c(SCC(=O)Nc2nncs2)sc2c(O)cc(=O)[nH]c12,-6,108,62*,-2,-14,1,44*,15*
SMILES,ADAM17 inh,DSG3 Ab inh,rCAG binder,MPTP block,ADAM10 inh,proKLK7 act,rCAG bind conf,DNA CAG counter
COc1cc2c(cc1NC(=O)CSc1nnc(-c3cccc(Cl)c3)n1Cc1ccco1)oc1ccccc12,-1,.,11,.,-8,0,.,.
O=S1(=O)c2ccc(N3CCC[C@@H]3CO)cc2O[C@@H]2CCN1C2,-10,.,3,.,-5,0,.,.
O=C(NNC(=S)Nc1ccccc1)c1cc(-c2cccnc2)nc2ccccc12,1,115,50*,1,-3,0,43*,13*
CC(C)(C)c1ccc(C(=O)NCCC(=O)Nc2ccc(S(=O)(=O)Nc3nccs3)cc2)cc1,3,107,57*,-2,-6,0,54*,20*
CN1c2ccc(-c3cccc(F)c3)cc2[C@H]2[C@H](CCN2S(=O)(=O)c2cccc(F)c2)[C@H]1CO,-6,.,9,.,-18,1,.,.
COc1cccc(/C=N/NC(=S)Nc2cccc(S(=O)(=O)N(C)C)c2)c1,-3,89,9,4,-4,0,.,.
Cc1ccc(S(=O)(=O)N2CCCc3nc(-c4ccccc4)ccc32)cc1,1,.,3,.,4,0,.,.
O=C(c1ccccc1)c1ccc(OCCCCN2CCCCC2)cc1,-7,85,-3,0,-3,0,.,.
O=C(Nc1nnc(-c2cccs2)o1)c1cccc(F)c1,2,102,3,-2,3,1,.,.
CN(C)CCNC(=S)NC1CCCCC1,-2,96,-2,1,-4,0,.,.
CC(C)(C)c1ccc(Oc2ccc(NC(=O)C3CC=CCC3C(=O)O)cc2)cc1 (centres undefined),1,104,35*,0,1,1,45*,12*
